From PubChem BioAssay AID588689 (Southern Research Specialized Biocontainment Screening …, 2011)
Screen size: about 340,000 compounds; about 1,000 (0.29%) were called active. Rule as the data show it: inconclusive = inhibition above about 29% without an active follow-up result; inactive = below that. The list is a sample of the results. Entries with a potency or affinity are not part of this list.

Molecular target: Genome polyprotein (Dengue virus type 2 (strain 16681-PDK53)) (UniProt P29991)
Test: flavivirus cap methylation enzyme inhibition – biochemical, confirmation dose response, primary screen (AID 588689)
Settings: Dengue-2 NS5 methyltransferase capping enzyme assay, at 25 µM, stronger effect = higher value
[1] = measured here: pilot screen replicate inhibition

Structure (SMILES): COc1ccccc1CNC(=O)CN(CCc1ccccc1)S(C)(=O)=O
- inhibition: -7.36% (inactive)

Structure (SMILES): COc1ccc(NS(=O)(=O)c2cc(NC(=O)c3sccc3C)ccc2N2CCOCC2)cc1
- inhibition: 0.57% (inactive)

Structure (SMILES): CC(=O)c1ccc(N2CCN(S(=O)(=O)c3c(C(=O)N4CCCCC4)c(C)n(C)c3C)CC2)cc1
- inhibition: -2.71% (inactive)

Structure (SMILES): Fc1cccc(Cl)c1CN1CCN(c2nc3ccccc3s2)CC1
- inhibition: -4.55% (inactive)

Structure (SMILES): CCn1c(/C=N/c2nc3ccccc3n2C)nc2ccccc21
- inhibition: -0.7% (inactive)

Structure (SMILES): COc1ccc(O)c(/C=N/c2nc3ccccc3n2C)c1
- inhibition: 3.47% (inactive)

Structure (SMILES): Cc1csc2c(=O)n3c(nc12)CCCCC3
- inhibition: -3.21% (inactive)

Structure (SMILES): CCN1C(=O)N/C(=C/c2ccc(Sc3ccc(C)cc3)o2)C1=O
- inhibition: -2.74% (inactive)

Structure (SMILES): Cc1ccc(Sc2ccc(/C=C3/C(=O)NN(c4ccccc4)C3=O)o2)cc1
- inhibition: -2.65% (inactive)

Structure (SMILES): O=C(COC(=O)/C=C/c1ccco1)NC1CCCCC1
- inhibition: -4.04% (inactive)

Structure (SMILES): CC(=O)Nc1ccc(C(=O)CSc2nnc(-c3ccccc3F)n2CCc2ccccc2)cc1
- inhibition: -4.64% (inactive)

Structure (SMILES): C[C@@H](C[C@@H](O)[C@H](O)C(C)(C)O)[C@@H]1CC[C@]2(C)C3=CC[C@H]4C(C)(C)C(=O)CC[C@]4(C)[C@H]3CC[C@@]12C
- inhibition: -3.21% (inactive)

Structure (SMILES): O=C(COC(=O)c1cc(Br)ccc1O)NNC(=O)c1cccs1
- inhibition: 0% (inactive)

Structure (SMILES): Nc1nc(SCc2ccccc2)c2[nH]cnc2n1
- inhibition: -9.52% (inactive)

Structure (SMILES): CNc1ncnc(Sc2nc(N)nc3nc[nH]c23)c1[N+](=O)[O-]
- inhibition: -30.9% (inactive)

Structure (SMILES): CC(C)C(NS(=O)(=O)c1cccc(C(F)(F)F)c1)C(=O)N1CCc2ccccc2C1 (configuration not stated)
- inhibition: -4.98% (inactive)

Structure (SMILES): CCn1c(SCC(=O)NNC(=O)c2ccc(C)cc2)nnc1C(C)C
- inhibition: 7.12% (inactive)

Structure (SMILES): Nc1ccc(N2CCCCC2)cc1N1CCCCC1
- inhibition: 25.7% (inactive)

Structure (SMILES): Nc1ccc(N2CCOCC2)c2nonc12
- inhibition: 45.2% (inactive)

Structure (SMILES): O=C1C2CCCN2C(=S)N1c1ccccc1 (configuration not stated)
- inhibition: -3.27% (inactive)

Structure (SMILES): COc1ccccc1-c1cc(N)n[nH]1
- inhibition: 2.4% (inactive)

Structure (SMILES): CC1CC(C)CN(C(=O)/C=C/c2ccc([N+](=O)[O-])s2)C1 (configuration not stated)
- inhibition: -5.44% (inactive)

Structure (SMILES): COc1ccc(N2C(=O)NC(=O)C2=O)cc1
- inhibition: -2.2% (inactive)

Structure (SMILES): CC1=CN2C(=N)/C(=C/c3ccc([N+](=O)[O-])o3)C(=O)N=C2S1
- inhibition: -58.2% (inactive)

Structure (SMILES): COc1cccc(NCc2ccc([N+](=O)[O-])s2)c1
- inhibition: -8.01% (inactive)

Structure (SMILES): COc1ccc(NC(C)C(=O)N/N=C/c2ccc([N+](=O)[O-])s2)cc1 (configuration not stated)
- inhibition: -5.18% (inactive)

Structure (SMILES): Cc1cc(C)cc(N=Cc2ccc([N+](=O)[O-])s2)c1
- inhibition: 4.37% (inactive)

Structure (SMILES): COc1cccc(N2C(=O)/C(=C\c3cccs3)NC2=S)c1
- inhibition: -5.28% (inactive)

Structure (SMILES): Cc1ccc(/C=C2\C(=O)NC(=O)N2C)o1
- inhibition: 23.3% (inactive)

Structure (SMILES): Cc1cc(-c2ccc(S(=O)(=O)NCc3ccc(F)cc3)cc2)on1
- inhibition: -4.39% (inactive)

Structure (SMILES): O=C(Cc1ccc(Br)cc1)N/N=C/c1cccnc1
- inhibition: 1.95% (inactive)

Structure (SMILES): CCOC(=O)Cc1csc(SC(C)C(=O)Nc2ccc(NC(C)=O)cc2)n1 (configuration not stated)
- inhibition: -3.63% (inactive)

Structure (SMILES): Cc1ccc(/C=C/C2=NN(Cc3ccccc3Cl)C(=O)CC2)cc1
- inhibition: -2.71% (inactive)

Structure (SMILES): O=C(CCC1CCCC1)NCCS(=O)(=O)N1CCN(c2ccccc2)CC1
- inhibition: -5.17% (inactive)

Structure (SMILES): Cc1c(C(=O)OCC(=O)N2CC(=O)Nc3ccccc32)oc2ccc(Br)cc12
- inhibition: -0.83% (inactive)

Structure (SMILES): Cc1cccc(NC(=O)C(=O)NCC2CCCN2S(=O)(=O)c2cccs2)c1 (configuration not stated)
- inhibition: 6.86% (inactive)

Structure (SMILES): Cc1onc(-c2ccccc2)c1C(=O)OCC(=O)c1ccc[nH]1
- inhibition: -1.1% (inactive)

Structure (SMILES): COC(=O)NC1CSCC1OC(=O)CN1C(=O)c2ccccc2C1=O (configuration not stated)
- inhibition: 1.83% (inactive)

Structure (SMILES): NS(=O)(=O)c1ccc(NC(=O)COc2ccc(S(=O)(=O)N3CCCC3)cc2)cc1
- inhibition: -0.81% (inactive)

Structure (SMILES): O=C1N/C(=C/c2ccc(Br)s2)C(=O)N1c1ccccc1
- inhibition: -5.43% (inactive)

Structure (SMILES): O=C1NC(=O)N(c2ccccc2)C1=O
- inhibition: 0% (inactive)

Structure (SMILES): Cc1ccc(-n2nnnc2CS(=O)(=O)c2ccccc2)c(C)c1
- inhibition: -5.86% (inactive)

Structure (SMILES): C=CCc1ccccc1OCC(=O)OCCNC(=O)c1cccnc1
- inhibition: 3.9% (inactive)

Structure (SMILES): Cc1ccc(NCc2ccccc2)cc1
- inhibition: -5.19% (inactive)

Structure (SMILES): CSc1ccc(CNc2ccc(C)cc2)cc1
- inhibition: 2.76% (inactive)

Structure (SMILES): COc1ccccc1N=c1oc2c(OC)cccc2cc1C(=O)NCc1ccco1
- inhibition: 12.3% (inactive)
- inhibition [1]: 6.37%

Structure (SMILES): COc1ccc(OC)c(N=c2oc3c(OC)cccc3cc2C(=O)NCc2ccco2)c1
- inhibition: -9.6% (inactive)
- inhibition [1]: -5.77%

Structure (SMILES): O=c1oc2ccccc2c(O)c1C=Nc1cccnc1
- inhibition: -5.19% (inactive)

Structure (SMILES): O=[N+]([O-])c1c(Nc2ccc(O)cc2)cc(N2CCOCC2)c2nonc12
- inhibition: 9.17% (inactive)

Structure (SMILES): CC(=O)Nc1ccc(Nc2cc(N3CCOCC3)c3nonc3c2[N+](=O)[O-])cc1
- inhibition: -6.25% (inactive)

Structure (SMILES): CN(C)c1cc(Nc2cccc(O)c2)c([N+](=O)[O-])c2nonc12
- inhibition: 6.85% (inactive)

Structure (SMILES): O=[N+]([O-])c1ccc(Nc2ccccn2)c([N+](=O)[O-])c1
- inhibition: -9.54% (inactive)

Structure (SMILES): COc1cccc(Nc2cc(N3CCOCC3)c3nonc3c2[N+](=O)[O-])c1
- inhibition: 2.01% (inactive)

Structure (SMILES): Nc1cc(Nc2ccccc2)c2nonc2c1[N+](=O)[O-]
- inhibition: -1.31% (inactive)

Structure (SMILES): CN(C)c1cc(Nc2ccc(O)cc2)c([N+](=O)[O-])c2nonc12
- inhibition: -10.7% (inactive)

Structure (SMILES): CC(=O)Nc1ccc(Nc2cc(N(C)C)c3nonc3c2[N+](=O)[O-])cc1
- inhibition: -5.29% (inactive)

Structure (SMILES): Cc1ccc(-c2cc(C(=O)N3CCOCC3)c3cc(C)ccc3n2)cc1
- inhibition: -1.58% (inactive)

Structure (SMILES): O=C1CS/C(=C\S(=O)(=O)c2ccc(Cl)cc2)N1
- inhibition: -10.6% (inactive)

Structure (SMILES): CCC(=O)N1c2ccccc2-c2nnc(SC)nc2OC1c1ccc(N(C)C)cc1 (configuration not stated)
- inhibition: -7.25% (inactive)

Structure (SMILES): Cc1cnn(C(=O)c2cc(-c3ccccn3)nc3ccc(Cl)cc23)c1
- inhibition: 8.88% (inactive)

Structure (SMILES): CCOC(=O)NC1(C(F)(F)F)NC(=O)N(C2CCCCC2)C1=O (configuration not stated)
- inhibition: -2.12% (inactive)

Structure (SMILES): COc1ccc(CCNC(=O)CSc2nc(=O)n3cc(C)ccc3n2)cc1OC
- inhibition: 3.6% (inactive)

Structure (SMILES): CCCCn1c(SCC(=O)NNC(=O)c2ccccc2)n[nH]c1=O
- inhibition: 3.69% (inactive)

Structure (SMILES): Cc1nnc(SCC(=O)Nc2nc3ccccc3s2)n(N)c1=O
- inhibition: -2.58% (inactive)

Structure (SMILES): O=C(O)c1ccc(Nc2ccc([N+](=O)[O-])c3nonc23)cc1
- inhibition: -1.54% (inactive)

Structure (SMILES): Cc1c(Nc2cc(N3CCCCCC3)c3nonc3c2[N+](=O)[O-])c(=O)n(-c2ccccc2)n1C
- inhibition: -6.93% (inactive)

Structure (SMILES): O=C(O)c1ccc(Nc2ccc3nonc3c2[N+](=O)[O-])cc1
- inhibition: -2.31% (inactive)

Structure (SMILES): O=[N+]([O-])c1c(Nc2ccccc2O)ccc2nonc12
- inhibition: 6.25% (inactive)

Structure (SMILES): O=C(O)c1cccc(Nc2ccc([N+](=O)[O-])c3nonc23)c1
- inhibition: 1.29% (inactive)

Structure (SMILES): O=C(O)c1cccc(Nc2ccc3nonc3c2[N+](=O)[O-])c1
- inhibition: 1.54% (inactive)

Structure (SMILES): CCNc1cc(Nc2c(C)n(C)n(-c3ccccc3)c2=O)c([N+](=O)[O-])c2nonc12
- inhibition: 6.99% (inactive)

Structure (SMILES): O=[N+]([O-])c1c(Nc2ccccc2O)cc(N2CCOCC2)c2nonc12
- inhibition: 6.36% (inactive)

Structure (SMILES): O=C(COC(=O)/C=C/c1cccc(Br)c1)NCc1cccs1
- inhibition: -4.41% (inactive)

Structure (SMILES): COCCCNC(=O)Cn1cnc(C(=O)Nc2ccc(C)c(C)c2)n1
- inhibition: -3.97% (inactive)
- inhibition [1]: 0.615%

Structure (SMILES): COc1cccc(Nc2nc(N)nc(-c3oc4ccccc4c3C)n2)c1
- inhibition: -4.01% (inactive)

Structure (SMILES): Cc1ccc(NS(=O)(=O)c2ccc(OCC(=O)NCC3CCCO3)cc2)cc1 (configuration not stated)
- inhibition: 2.96% (inactive)

Structure (SMILES): O=S(=O)(Nc1ccc2c(c1)nc1n2CCOC1)c1ccc(Cl)cc1
- inhibition: -6.15% (inactive)

Structure (SMILES): COc1cccc(/C=N/N2CCOCC2)c1O
- inhibition: -2.67% (inactive)

Structure (SMILES): COc1ccc(O)c(/C=N/N2CCOCC2)c1
- inhibition: -4.77% (inactive)

Structure (SMILES): COc1ccc(C=C2NC(=O)NC2=O)cc1O
- inhibition: 5.71% (inactive)

Structure (SMILES): COc1ccc(NC(=S)N(CCC(C)C)C(C)c2ccncc2)cc1 (configuration not stated)
- inhibition: 0.57% (inactive)

Structure (SMILES): CCOC(=O)c1ccc(OCc2nc(-c3cccs3)no2)cc1
- inhibition: -0.7% (inactive)

Structure (SMILES): CN(C)S(=O)(=O)c1cccc(NC(=O)CO/N=C(\N)c2ccccc2)c1
- inhibition: 2.16% (inactive)

Structure (SMILES): CCN1C(=O)/C(=C\c2cn(-c3ccccc3)nc2-c2cccnc2)SC1=S
- inhibition: 2.99% (inactive)

Structure (SMILES): CC1CCN(C2=NC(=O)/C(=C/c3cn(-c4ccccc4)nc3-c3cccc(S(=O)(=O)N(C)C)c3)S2)CC1
- inhibition: -0.56% (inactive)

Structure (SMILES): CN(C)S(=O)(=O)c1cccc(-c2nn(-c3ccccc3)cc2/C=C2\SC(=S)NC2=O)c1
- inhibition: -16% (inactive)

Structure (SMILES): COc1ccc(-c2nn(-c3ccccc3)cc2/C=C2/SC(=S)N(CCC(=O)O)C2=O)cc1
- inhibition: 11.8% (inactive)

Structure (SMILES): CCC(=O)Nc1ccc2ccccc2c1
- inhibition: -7.67% (inactive)

Structure (SMILES): CCC(=O)Nc1ccc2c(c1)ncn2C
- inhibition: -8.57% (inactive)

Structure (SMILES): O=c1[nH]nc(-c2ccc(F)cc2)cc1Cc1ccccc1
- inhibition: -7.66% (inactive)

Structure (SMILES): N#C/C(=C\c1ccccc1OCc1ccc(C(=O)O)cc1)C(=O)Nc1ccc(O)cc1
- inhibition: 27% (inactive)

Structure (SMILES): COc1ccc(NC(=O)/C(C#N)=C\c2ccc(OCc3ccc(C(=O)O)cc3)c(OC)c2)cc1
- inhibition: -8.98% (inactive)

Structure (SMILES): O=C(NCCCN1CCOCC1)c1ccc(S(=O)(=O)Nc2ccccc2)cc1
- inhibition: -4.34% (inactive)

Structure (SMILES): Cc1ccc(NC(=O)Nc2cc(C)on2)cc1
- inhibition: -0.74% (inactive)
